# Laboratory results published in PubChem BioAssay (Tox21).
# Results filed as inconclusive are left out. A call without a number means that no potency is given here. Active and inactive are the calls of the source. Unless noted, calls follow the shape of the dose curve; as a rule, active = well fitted curve in the direction sought with a large enough effect in the repeat runs; inconclusive = weak or mixed curves; inactive = no such curve, though single readings can be large; an effect the other way counts as inactive or inconclusive.
# Columns and labels:
# [1] = qHTS assay for small molecule agonists of the p53 signaling pathway (AID 651631; calls by dose curve; also: nearly all actives have a fitted effect of over 15% in size)
# Summary of the method: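 Quantitative high-throughput format: 4,000 p53RE-bla HCT-116 cells/well, 5 h pre-incubation, 16 h compound exposure at 37 °C, 2 h room-temperature substrate step, fluorescence intensity measured.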
# [2] = qHTS assay for small molecules that induce genotoxicity in human embryonic kidney cells expressing luciferase-tagged ATAD5 (AID 651632); also: nearly all actives have a fitted effect of over 15% in size
# Summary of the method: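 Quantitative HTS in HEK293T expressing luciferase-tagged ATAD5, whose levels rise upon DNA damage. Exposure ran 16 hr at 37C and 5% CO2, with luminescence read 30 min after Amplite addition at room temperature.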
# [3] = qHTS assay for small molecule agonists of the p53 signaling pathway - cell viability (AID 651633; calls by dose curve;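 also: p53RE-bla HCT reporter cells with a stable beta-lactamase p53 reporter; series mostly up to about 83 µM; nearly all actives have a fitted effect of over 30% in size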)
# Summary of the method: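 p53RE-bla cells, seeded at 4,000 per well and rested 5 h at 37 C/5% CO2, received compounds in DMSO for 16 h at 37 C. CellTiter-Glo was then added, and luminescence was read after 30 min at room temperature to gauge cytotoxicity.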
# [4] = qHTS assay for small molecules that induce genotoxicity in human embryonic kidney cells expressing luciferase-tagged ATAD5 - cell viability (AID 651634; calls by dose curve; also: nearly all actives have a fitted effect of over 25% in size)
# Summary of the method: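 After 15.5 hr incubation with compound at 37C, 5% CO2, HEK293T ATAD5-luciferase cells received CellTiter-Fluor reagent; fluorescence intensity was quantified following 30 min at 37C.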
# [5] = qHTS assay for small molecule disruptors of the mitochondrial membrane potential - cell viability (AID 720634; calls by dose curve;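 also: human HepG2 liver cancer cells; series mostly up to about 83 µM; nearly all actives have a fitted effect of over 20% in size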)
# Summary of the method: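 ATP-based luminescent viability readout (CellTiter-Glo, 30 min, room temperature) in HepG2 cells multiplexed with the m-MPI membrane potential dye; compound exposure lasted 1 hr at 37 C.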
# [6] = qHTS assay to test for compound auto fluorescence at 590 nm (red) in HepG2 cells (AID 720674)
# Summary of the method: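 Compound auto-fluorescence is scored relative to Rose Bengal sodium, measured at 540/590 nm in live HepG2 cultures after 1 hr compound contact (37 C, 5% CO2).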
# [7] = qHTS assay to test for compound auto fluorescence at 535 nm (green) in HepG2 cells (AID 720675)
# [8] = qHTS assay to test for compound auto fluorescence at 460 nm (blue) in HEK293 cells (AID 720678)
# Summary of the method: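 HEK293, 2,000 cells/well, 10% dialyzed FBS; attach 4-5 hr 37C; pin compound or DMSO; o/n 37C/5% CO2; fluorescence 405/460 nm; triamterene-equivalent units.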
# [9] = qHTS assay to test for compound auto fluorescence at 590 nm (red) in HEK293 cells (AID 720679)
# Summary of the method: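 Intensity at 540nm excitation and 590nm emission is reported as Rose Bengal sodium-equivalent autofluorescence. Measurements followed overnight exposure (37C, 5% CO2) of HEK293 cells, 2,000 per well, to 23 nL compound.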
# [10] = qHTS assay to test for compound auto fluorescence at 535 nm (green) in HEK293 cells (AID 720680)
# [11] = qHTS assay to test for compound auto fluorescence at 460 nm (blue) in HEK293 cell free culture (AID 720681)
# Summary of the method: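 Test compounds were pinned into cell-free culture medium (DMEM with 10% FBS) and fluorescence was read directly at Ex/Em 405/460 nm. Signals were expressed as fluorescence equivalents of triamterene, with DMSO vehicle as control.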
# [12] = qHTS assay to test for compound auto fluorescence at 535 nm (green) in HEK293 cell free culture (AID 720682)
# Summary of the method: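 Measurement is a direct plate read of green fluorescence (485 nm in, 535 nm out) after compound addition to serum-supplemented DMEM lacking cells, with fluorescein used to express intensities.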
# [13] = qHTS assay to test for compound auto fluorescence at 590 nm (red) in HEK293 cell free culture (AID 720683)
# Summary of the method: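 Tox21 10K library compounds were pinned into cell-free DMEM with 10% FBS and fluorescence was read at excitation 540 nm. Activity is expressed as Rose Bengal sodium equivalency.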
# [14] = qHTS assay to test for compound auto fluorescence at 590 nm (red) in HepG2 cell free culture (AID 720684)
# Summary of the method: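 Ex 540 / Em 590 nm read of compound in cell-free MEM (10% FBS). Rose Bengal sodium reference.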
# [15] = qHTS assay to test for compound auto fluorescence at 460 nm (blue) in HepG2 cell free culture (AID 720685)
# Summary of the method: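 Cell-free plates of MEM plus 10% FBS received 23 nL compound or DMSO vehicle; blue-channel (405/460 nm) intensity scored against triamterene as reference fluorophore.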
# [16] = qHTS assay to test for compound auto fluorescence at 535 nm (green) in HepG2 cell free culture (AID 720686)
# [17] = qHTS assay to test for compound auto fluorescence at 460 nm (blue) in HepG2 cells (AID 720687)
# Summary of the method: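 Cells (2,000/well in MEM with 10% FBS) attached overnight at 37 C, then were exposed to compound or DMSO for 1 hr at 37 C, 5% CO2. Fluorescence read at Ex/Em 405/460 nm, expressed as triamterene-equivalent signal.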
# [18] = qHTS assay to identify small molecule antagonists of the glucocorticoid receptor (GR) signaling pathway - cell viability counter screen (AID 720693); also: nearly all actives have a fitted effect of over 55% in size
# [19] = qHTS assay for identifying genotoxic compounds that show differential cytotoxicity against isogenic chicken DT40 cell lines with known DNA damage response pathways - wild type cell line (AID 743012); also: potency is read from the fitted curve at half-maximal effect; nearly all actives have a fitted effect of over 60% in size
# Summary of the method: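 Luminescent ATP viability signal (CellTiter-Glo, 30 min RT) recorded after wild type DT40 cells were incubated with compounds for 40 h at 37 C/5% CO2.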
# [20] = qHTS assay for identifying genotoxic compounds that show differential cytotoxicity against isogenic chicken DT40 cell lines with known DNA damage response pathways - Rev3 mutant cell line (AID 743014); also: potency is read from the fitted curve at half-maximal effect; nearly all actives have a fitted effect of over 55% in size
# [21] = qHTS assay for identifying genotoxic compounds that show differential cytotoxicity against isogenic chicken DT40 cell lines with known DNA damage response pathways - Rad54/Ku70 mutant cell line (AID 743015); also: potency is read from the fitted curve at half-maximal effect; nearly all actives have a fitted effect of over 60% in size
# [22] = qHTS assay to identify small molecule antagonists of the androgen receptor (AR) signaling pathway - cell viability counter screen (AID 743033; also: nearly all actives have a fitted effect of over 45% in size)
# [23] = qHTS assay to identify small molecule antagonists of the thyroid receptor (TR) signaling pathway - cell viability counter screen (AID 743064); also: potency is read from the fitted curve at half-maximal effect; nearly all actives have a fitted effect of over 50% in size
# Summary of the method: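 Compounds were tested on GH3.TRE-Luc cells in the presence of T3 at 1 nM final. Following 23.5 h at 37 °C, cell viability was quantified by CellTiter-Fluor.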
# [24] = qHTS assay to identify small molecule antagonists of the thyroid receptor (TR) signaling pathway (AID 743065); also: potency is read from the fitted curve at half-maximal effect; nearly all actives have a fitted effect of over 55% in size
# Summary of the method: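 GH3.TRE-Luc rat pituitary cells carrying two TR response elements driving luciferase were plated for 4 h, given compound plus 1 nM T3 (final), and incubated 23.5 h at 37 C. ONE-Glo luminescence measured reporter inhibition; CellTiter-Fluor fluorescence tracked cytotoxicity.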
# [25] = system: thyroid hormone receptor (rat, GH3 cells); assay: qHTS assay to identify small molecule agonists of the thyroid receptor (TR) signaling pathway (AID 743066; calls by dose curve)
# [26] = target: Estrogen receptor (Homo sapiens) (UniProt P03372); assay: qHTS assay to identify small molecule antagonists of the estrogen receptor alpha (ER-alpha) signaling pathway (AID 743069; active = well fitted curve in the direction sought with a large enough effect in the signal ratio in the repeat runs, not every such curve was filed as active; the % refers to the signal ratio)
# Summary of the method: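 A 17beta-estradiol challenge was applied right after compound transfer to ER-alpha-UAS-bla HEK293 cells previously kept in charcoal-stripped serum. Plates stood 18 hr at 37C and 5% CO2; fluorescence was read following 2 hr FRET substrate loading at room temperature.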
# [27] = qHTS assay to identify small molecule antagonists of the estrogen receptor alpha (ER-alpha) signaling pathway - cell viability counter screen (AID 743074; calls by dose curve;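 also: HEK293 cells carrying ER-alpha-UAS-bla reporter stimulated with 17beta-estradiol; nearly all actives have a fitted effect of over 45% in size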)
# [28] = target: Estrogen receptor (Homo sapiens) (UniProt P03372); assay: qHTS assay to identify small molecule agonists of the estrogen receptor alpha (ER-alpha) signaling pathway (AID 743075; calls by dose curve;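 also: HEK293 GripTite cells with ER-alpha and UAS-driven beta-lactamase reporter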)
# [29] = target: Estrogen receptor (Homo sapiens) (UniProt P03372); assay: qHTS assay to identify small molecule agonists of the estrogen receptor alpha (ER-alpha) signaling pathway using the BG1 cell line (AID 743079); also: nearly all actives have a fitted effect of over 20% in size
# [30] = qHTS assay to identify small molecule antagonists of the estrogen receptor alpha (ER-alpha) signaling pathway using the BG1 cell line (AID 743080; calls by dose curve;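 also: BG1 cells stimulated with 17beta-estradiol alongside compound; series mostly up to about 70 µM; nearly all actives have a fitted effect of over 25% in size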)
# Summary of the method: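 BG1Luc4E2, endogenous ER-alpha, 4xERE-luc; 5 d charcoal-stripped FBS, phenol red free; 24 h plating; cpd + 17beta-estradiol 21.5 h, 37 C/5% CO2; CellTiter-Fluor viability 30 min, then ONE-Glo luciferase 30 min RT.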
# [31] = qHTS assay to identify small molecule antagonists of the estrogen receptor alpha (ER-alpha) signaling pathway using the BG1 cell line - cell viability counter screen (AID 743081);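 also: compound given together with 17beta-estradiol as the ER stimulus; potency is read from the fitted curve at half-maximal effect; nearly all actives have a fitted effect of over 45% in size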
# [32] = target: Aromatase (Homo sapiens) (UniProt P11511); assay: qHTS assay to identify aromatase inhibitors (AID 743083); also: series mostly up to about 70 µM; nearly all actives have a fitted effect of over 55% in size
# [33] = qHTS assay to identify aromatase inhibitors - cell viability counter screen (AID 743084)
# [34] = target: Aryl hydrocarbon receptor (Homo sapiens) (UniProt P35869); assay: qHTS assay to identify small molecule that activate the aryl hydrocarbon receptor (AhR) signaling pathway (AID 743085);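 also: HG2L7.5c1 human HepG2 liver cells with stably integrated DRE-driven firefly reporter; series mostly up to about 70 µM; nearly all actives have a fitted effect of over 15% in size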
# Summary of the method: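 24 h compound exposure, 37C, HepG2-derived HG2L7.5c1 cells with DRE-responsive luciferase. Readouts: fluorescence viability, then luminescence at room temperature after 30 min.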
# [35] = qHTS assay to identify small molecule that activate the aryl hydrocarbon receptor (AhR) signaling pathway - cell viability counter screen (AID 743086);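 also: HepG2 liver cells carrying the AhR DRE luciferase reporter; series mostly up to about 70 µM; nearly all actives have a fitted effect of over 45% in size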
# Summary of the method: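 HepG2-AhR-luc (HG2L7.5c1) cells, 4000/well, were preincubated 5 h at 37C, exposed to compound in qHTS format for 24 hr at 37C, then given CellTiter-Fluor for 30 min; viability was read as fluorescence in the reporter wells.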
# Estrogen receptor (Homo sapiens), sequence (P03372 whole entry, looked up): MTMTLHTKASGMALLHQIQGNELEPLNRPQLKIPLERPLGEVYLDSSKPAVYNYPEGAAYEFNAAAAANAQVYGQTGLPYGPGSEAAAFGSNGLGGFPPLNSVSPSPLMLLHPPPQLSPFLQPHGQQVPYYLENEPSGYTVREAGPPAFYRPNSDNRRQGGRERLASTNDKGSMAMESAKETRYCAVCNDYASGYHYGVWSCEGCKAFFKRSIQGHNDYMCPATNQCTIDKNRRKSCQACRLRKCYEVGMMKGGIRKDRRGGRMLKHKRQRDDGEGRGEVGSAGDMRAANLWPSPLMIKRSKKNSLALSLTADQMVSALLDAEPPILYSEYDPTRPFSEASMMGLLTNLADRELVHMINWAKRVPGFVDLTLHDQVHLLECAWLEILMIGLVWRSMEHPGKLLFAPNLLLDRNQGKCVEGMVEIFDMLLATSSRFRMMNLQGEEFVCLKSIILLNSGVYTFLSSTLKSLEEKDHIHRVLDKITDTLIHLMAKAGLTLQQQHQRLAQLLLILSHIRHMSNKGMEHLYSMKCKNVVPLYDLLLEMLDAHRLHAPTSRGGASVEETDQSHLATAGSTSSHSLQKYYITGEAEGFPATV
# Aryl hydrocarbon receptor (Homo sapiens), sequence (P35869 whole entry, looked up): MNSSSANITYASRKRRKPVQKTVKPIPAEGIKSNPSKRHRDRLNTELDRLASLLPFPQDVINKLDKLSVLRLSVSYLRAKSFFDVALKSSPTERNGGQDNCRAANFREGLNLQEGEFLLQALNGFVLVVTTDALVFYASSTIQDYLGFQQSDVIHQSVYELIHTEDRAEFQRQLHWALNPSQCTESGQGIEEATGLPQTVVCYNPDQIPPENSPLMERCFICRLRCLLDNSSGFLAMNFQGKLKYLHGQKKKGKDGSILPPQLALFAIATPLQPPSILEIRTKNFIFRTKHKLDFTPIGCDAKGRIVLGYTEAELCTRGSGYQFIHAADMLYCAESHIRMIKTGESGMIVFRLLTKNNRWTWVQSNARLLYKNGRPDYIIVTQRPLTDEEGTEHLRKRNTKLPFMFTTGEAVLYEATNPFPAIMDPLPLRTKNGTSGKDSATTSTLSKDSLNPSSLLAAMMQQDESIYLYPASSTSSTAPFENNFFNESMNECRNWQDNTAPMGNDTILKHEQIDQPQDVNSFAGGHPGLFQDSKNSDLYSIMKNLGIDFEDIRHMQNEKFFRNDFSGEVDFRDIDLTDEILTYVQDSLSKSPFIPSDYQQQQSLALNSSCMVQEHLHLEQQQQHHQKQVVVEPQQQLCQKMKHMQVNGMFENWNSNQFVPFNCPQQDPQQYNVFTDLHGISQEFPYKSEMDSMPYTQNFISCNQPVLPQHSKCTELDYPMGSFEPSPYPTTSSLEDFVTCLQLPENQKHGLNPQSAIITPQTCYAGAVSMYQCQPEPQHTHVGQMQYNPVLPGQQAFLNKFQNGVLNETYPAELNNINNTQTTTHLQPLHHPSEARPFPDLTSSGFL
# Aromatase (Homo sapiens), sequence (P11511 whole entry, looked up): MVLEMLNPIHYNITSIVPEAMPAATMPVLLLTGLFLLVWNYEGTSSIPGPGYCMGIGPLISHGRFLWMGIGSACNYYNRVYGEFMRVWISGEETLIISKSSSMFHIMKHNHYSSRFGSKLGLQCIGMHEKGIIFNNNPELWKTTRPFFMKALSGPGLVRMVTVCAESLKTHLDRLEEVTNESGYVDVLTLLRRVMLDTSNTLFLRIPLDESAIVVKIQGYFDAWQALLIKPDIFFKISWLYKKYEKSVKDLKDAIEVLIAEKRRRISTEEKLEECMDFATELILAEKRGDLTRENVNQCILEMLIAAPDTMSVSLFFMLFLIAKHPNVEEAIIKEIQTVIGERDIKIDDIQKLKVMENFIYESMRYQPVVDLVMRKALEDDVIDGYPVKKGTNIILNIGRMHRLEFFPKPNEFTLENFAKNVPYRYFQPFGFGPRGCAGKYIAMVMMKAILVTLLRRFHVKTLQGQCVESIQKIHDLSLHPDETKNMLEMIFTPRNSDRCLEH
smiles,measurement,setting,value
COc1cc(C[C@H](C)N)c(OC)cc1Br,Potency,[1],inactive
same,outcome,[2],inactive
same,Potency,[3],inactive
same,Potency,[4],inactive
same,outcome,[5],inactive
same,outcome,[6],inactive
same,outcome,[7],inactive
same,outcome,[8],inactive
same,outcome,[9],inactive
same,outcome,[10],inactive
same,outcome,[11],inactive
same,outcome,[12],inactive
same,outcome,[13],inactive
same,outcome,[14],inactive
same,outcome,[15],inactive
same,outcome,[16],inactive
same,outcome,[17],inactive
same,Potency,[18],inactive
same,Potency,[19],70.4 µM (active)
same,Potency,[20],62.7 µM (active)
same,Potency,[21],70.4 µM (active)
same,Potency,[22],inactive
same,Potency,[23],70.4 µM (active)
same,Potency,[24],31.4 µM (active)
same,outcome,[25],inactive
same,outcome,[26],inactive
same,Potency,[27],inactive
same,Potency,[28],inactive
same,Potency,[29],inactive
same,outcome,[30],inactive
same,Potency,[31],15.8 µM (active)
same,Potency,[32],inactive
same,outcome,[33],inactive
same,outcome,[34],inactive
same,Potency,[35],inactive
